This is an account of results in PubChem BioAssay.

Activity calls are given as the source filed them.

The test system of assay [1] is Human papillomavirus type 1a protein E7 (residues 44-93). The experiment in a line: small molecules binding HPV E7 44-93 – biochemical, small-molecule microarray, residues 44-93, 635 nm fluorescence, primary screen (AID 1108).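 Also: E7 fragment applied at 1 µg/mL in TBST for 1 h at 4 C; score combines spot fluorescence with its signal to noise ratio.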 Particulars: fluorescence 635 nm, higher = more signal.
Assay [2] can be described thus: hepatitis C replication reporter changes, two-sided – Huh7 cells, luciferase reporter, HCV replication inhibitor project, primary screen (AID 1109).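 Also: huh7 hepatoma cells harbouring a luciferase neomycin HCV replicon reporter; luciferase luminescence as measure of HCV replicon replication; test concentration not given here.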 Particulars: Huh7 HCV replicon luciferase reporter, 48 h; higher = more signal.
The target in assay [3] is Left-right determination factor 2 (Homo sapiens) (UniProt O00292). The experiment in a line: small molecules binding LEFTY2 protein – biochemical, small-molecule microarray, 635 nm fluorescence scan, primary screen (AID 1110). The note with it: higher = more signal.
Chain of Left-right determination factor 2 (Homo sapiens) (O00292 whole entry, looked up): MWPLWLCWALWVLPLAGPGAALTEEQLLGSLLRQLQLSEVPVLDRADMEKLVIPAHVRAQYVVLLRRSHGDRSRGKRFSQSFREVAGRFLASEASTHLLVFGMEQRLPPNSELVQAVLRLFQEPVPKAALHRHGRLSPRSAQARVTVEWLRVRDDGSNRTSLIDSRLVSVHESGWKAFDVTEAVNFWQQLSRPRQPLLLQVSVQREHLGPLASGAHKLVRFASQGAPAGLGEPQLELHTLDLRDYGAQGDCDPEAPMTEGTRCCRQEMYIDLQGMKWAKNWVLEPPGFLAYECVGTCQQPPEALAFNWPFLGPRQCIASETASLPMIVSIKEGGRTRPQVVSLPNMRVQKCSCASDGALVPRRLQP
Assay [4] has as its target Calmodulin-1 (Homo sapiens) (UniProt P0DP23). Kind of assay: small molecules binding calmodulin-1 with EGTA – biochemical, small-molecule microarray, Cy5-labelled CALM1, profiling panel (AID 1111).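 Also: labelled calmodulin applied in Tris saline Tween buffer holding calcium plus EGTA and DTT.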 The note with it: Cy5-CALM1 binding fluorescence, higher = more signal.
The target is the same in assay [5]. The experiment in a line: small molecules binding Ca-loaded calmodulin-1 – biochemical, small-molecule microarray, Cy5-labelled CALM1, plus calcium, artefact control for SMM control-protein annotation, profiling panel (AID 1112).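 Also: score merges spot fluorescence with signal to noise from triplicate slides.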 Particulars: Cy5-CALM1 binding fluorescence, higher = more signal.
Assay [6] can be described thus: probe aWnt5a binding to arrayed compounds – biochemical, biotinylated probe, 635/667 nm fluorescence, primary screen (AID 1113).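 Also: score merges 667 nm fluorescence intensity with signal-to-noise per printed feature.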 Particulars: small-molecule microarray, higher = more signal.
Assay [7] is described as follows: probe aShh binding to arrayed compounds – biochemical, biotinylated probe, 635/667 nm fluorescence, primary screen (AID 1114).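 Also: probe is biotin-labelled aShh protein from a stem cell growth factor screen; measures binding of labelled protein to compounds printed on the slide; score merges feature fluorescence at 667 nm with signal-to-noise.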 Particulars: small-molecule microarray, higher = more signal.
Assay [8] in a line: probe aNog binding to arrayed compounds – biochemical, biotinylated probe, 635/667 nm fluorescence, primary screen (AID 1115).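 Also: probe is biotinylated aNog protein used at 0.15 µg/mL for 1 h at 4 C; z-score combines 667 nm fluorescence of each spot with its signal to noise.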 Particulars: small-molecule microarray, higher = more signal.
The target in assay [9] is Torsin-1A-interacting protein 1 (Homo sapiens) (UniProt Q5JTV8). Kind of assay: compound microarray binding of lysate hLAP1 – cell lysate, small-molecule microarray, COS7 lysate, 635/667 nm fluorescence, primary screen (AID 1116). Particulars: 635 nm fluorescence, higher = more signal.
Chain of Torsin-1A-interacting protein 1 (Homo sapiens) (Q5JTV8 whole entry, looked up): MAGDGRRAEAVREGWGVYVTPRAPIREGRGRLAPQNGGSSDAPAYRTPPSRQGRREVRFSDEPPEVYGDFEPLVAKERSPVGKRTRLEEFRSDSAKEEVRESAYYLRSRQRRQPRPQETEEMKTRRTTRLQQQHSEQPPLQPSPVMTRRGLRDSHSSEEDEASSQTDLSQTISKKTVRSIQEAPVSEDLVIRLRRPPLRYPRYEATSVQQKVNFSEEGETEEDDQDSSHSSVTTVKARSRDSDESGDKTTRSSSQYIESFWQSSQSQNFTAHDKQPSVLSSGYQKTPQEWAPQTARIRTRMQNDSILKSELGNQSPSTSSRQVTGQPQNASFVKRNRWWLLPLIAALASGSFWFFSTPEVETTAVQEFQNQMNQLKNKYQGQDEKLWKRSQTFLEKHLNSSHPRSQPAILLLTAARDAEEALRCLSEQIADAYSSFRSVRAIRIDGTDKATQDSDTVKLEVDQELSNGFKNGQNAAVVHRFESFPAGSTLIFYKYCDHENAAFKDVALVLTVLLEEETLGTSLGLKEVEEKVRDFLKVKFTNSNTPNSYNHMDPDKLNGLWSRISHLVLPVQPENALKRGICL
The target in assay [10] is Alpha-bungarotoxin (Bungarus multicinctus) (UniProt P60615). The experiment in a line: compounds binding labelled alpha-BTX control protein – biochemical, small-molecule microarray, Alexa647 label, 635/667 nm fluorescence, artefact control for SMM control protein annotation, profiling panel (AID 1117). Particulars: alpha-BTX-A647 binding fluorescence, higher = more signal.
Chain of Alpha-bungarotoxin (Bungarus multicinctus) (P60615 whole entry, looked up): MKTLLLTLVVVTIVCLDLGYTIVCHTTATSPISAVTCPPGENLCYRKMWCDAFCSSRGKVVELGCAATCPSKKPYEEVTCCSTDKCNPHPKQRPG

The next assay addresses Albumin (Bos taurus) (UniProt P02769). The experiment in a line: compounds binding labelled BSA control protein – biochemical, small-molecule microarray, Alexa647 label, 635/667 nm fluorescence, artefact control for SMM control protein annotation, profiling panel (AID 1118).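 Also: score merges 667 nm emission intensity and signal-to-noise per printed compound spot.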 Particulars: BSA-A647 binding, fluorescence 635 nm, higher = more signal.
Assay [11] can be described thus: probe aXIP binding to arrayed compounds – biochemical, NeuroSMM set, 635/667 nm fluorescence, primary screen (AID 1119).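 Also: probe is the protein aXip251-270 applied at 1 µg/mL to compound-printed slides; binding of probe to printed compounds measured as 667 nm fluorescence plus signal to noise.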 The note with it: small-molecule microarray, higher = more signal, called active from +8 up or from −8 down.
Assay [12] can be described thus: probe aNOTCH3 binding on compound microarray – biochemical, small-molecule microarray, 635/667 nm fluorescence, primary screen (AID 1120).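 Also: probe is a biotin-tagged antibody raised against NOTCH3 rather than NOTCH3 protein; score merges spot fluorescence near 667 nm with spot signal to noise.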 Particulars: higher = more signal.
Assay [13] can be described thus: probe aNOTCH2 binding on compound microarray – biochemical, small-molecule microarray, 635/667 nm fluorescence, primary screen (AID 1121).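 Also: score merges feature fluorescence read at 667 nm with its signal to noise.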 The note with it: higher = more signal.
Assay [14] addresses Carbonic anhydrase 2 (Homo sapiens) (UniProt P00918). The experiment in a line: compounds binding carbonic anhydrase 2 – biochemical, small-molecule microarray, Alexa647-labelled CAII, profiling panel (AID 1122). Particulars: CAII-A647 binding fluorescence, higher = more signal.
A short description of assay [15]: COS7 lysate on small-molecule microarray, probe aHis, 635 nm (AID 1123).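 Also: z-score combines 667nm fluorescence intensity with signal-to-noise per printed compound spot.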 The note with it: COS7 cell lysate, fluorescence, higher = more signal.
Assay [16] in a line: probe aLAP1 signal on lysate-treated microarray – cell lysate, small-molecule microarray, COS7 lysate, primary screen (AID 1124).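 Also: lysate comes from COS7 cells expressing LAP1 and is applied at 0.3 µg/mL; score merges spot fluorescence near 667 nm with signal-to-noise over triplicate slides.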 Particulars: probe aLAP1, fluorescence, higher = more signal.
The subject of a further assay is Sam68 (KHDRBS1). The experiment in a line: compounds binding KHDRBS1 protein – biochemical, small-molecule microarray, 635 nm fluorescence, primary screen (AID 1125).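 Also: score merges 667 nm channel intensity with signal to noise over triplicate slides.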 The note with it: higher = more signal.
The subject of assay [17] is Chordin-like protein 2 (CHRDL2). The experiment in a line: compounds binding chordin-like 2 – biochemical, small-molecule microarray, 635 nm fluorescence, primary screen (AID 1126).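 Also: printed compound slides probed with Chrdl2 protein at 4 µg/mL for 1 h at 4 C; score merges 667 nm emission intensity with signal to noise over three replicate slides.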 Particulars: fluorescence 635 nm, higher = more signal.
The target in assay [18] is Concanavalin-A (Canavalia ensiformis) (UniProt P02866). Kind of assay: compounds binding concanavalin A lectin – biochemical, small-molecule microarray, Alexa647 label, 635 nm, artefact control for SMM control protein annotation, primary screen (AID 1127).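 Also: z combines 667 nm emission intensity with signal-to-noise across three replicate slides.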 Particulars: ConA-A647 binding fluorescence, higher = more signal.
Chain of Concanavalin-A (Canavalia ensiformis) (P02866 whole entry, looked up): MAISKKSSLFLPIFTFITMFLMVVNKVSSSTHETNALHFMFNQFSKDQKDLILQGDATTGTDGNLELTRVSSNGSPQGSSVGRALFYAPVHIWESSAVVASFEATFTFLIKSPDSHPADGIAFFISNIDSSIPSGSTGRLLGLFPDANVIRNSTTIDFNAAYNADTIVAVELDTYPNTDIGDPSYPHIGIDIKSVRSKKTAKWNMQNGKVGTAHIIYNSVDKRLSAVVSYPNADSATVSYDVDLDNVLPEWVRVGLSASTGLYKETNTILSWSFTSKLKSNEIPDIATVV

Chain of Albumin (Bos taurus) (P02769 whole entry, looked up): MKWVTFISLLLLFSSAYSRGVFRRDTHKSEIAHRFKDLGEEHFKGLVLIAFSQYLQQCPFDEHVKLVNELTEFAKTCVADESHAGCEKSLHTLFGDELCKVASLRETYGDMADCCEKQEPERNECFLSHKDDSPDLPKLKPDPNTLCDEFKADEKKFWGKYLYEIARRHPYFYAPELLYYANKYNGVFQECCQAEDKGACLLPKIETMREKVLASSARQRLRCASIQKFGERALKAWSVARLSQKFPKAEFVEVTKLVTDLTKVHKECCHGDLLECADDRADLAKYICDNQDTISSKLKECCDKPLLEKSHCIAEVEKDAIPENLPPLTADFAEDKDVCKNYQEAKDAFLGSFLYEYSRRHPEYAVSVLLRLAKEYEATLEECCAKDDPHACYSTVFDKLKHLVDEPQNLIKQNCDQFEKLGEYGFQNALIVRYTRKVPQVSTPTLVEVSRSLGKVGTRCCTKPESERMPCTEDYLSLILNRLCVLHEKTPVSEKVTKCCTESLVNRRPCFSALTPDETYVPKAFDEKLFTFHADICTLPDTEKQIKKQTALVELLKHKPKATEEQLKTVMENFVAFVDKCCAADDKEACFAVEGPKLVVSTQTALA

Regarding `CCOC(=O)C[C@H]1[C@H](OC(=O)c2ccc(C(=O)c3ccccc3)cc2)[C@@H](NC(=O)c2ccc3ccccc3c2)c2cc(OCCCO)ccc2N1C(=O)c1ccc2ccccc2n1`, the composite z-score is 1.05 in assay [1]; 0.23 in [3]; 0.794 in assay [4]; -0.191 in assay [5]; -0.168 in assay [6]; -0.191 in assay [7]. The composite z-score was -0.188 in assay [8]; 0.982 in assay [9]; 0.898 in assay [10]; 0.544 in the assay with Albumin (Bos taurus); 0.134 in [12]; 0.0683 in [13]. For the same molecule, the composite z-score worked out at 0.342 in assay [14]; 0.853 in [15]; 0.653 in assay [16]; 1.09 in the assay with Sam68 (KHDRBS1); 0.345 in assay [17]; 0.707 in assay [18]. The molecule further returned a z-score in [2] of -0.415. Besides, the composite Z-score in assay [11] is 0.159 (inactive).
Consider `C=CC[C@@]1(C(=O)N(C)C)N=C(c2ccc(OCCCO)cc2)O[C@@H]1c1ccccc1`, for which the composite z-score in assay [1] is 0.242; in assay [3] it was 0.191; in assay [4] it was 0.401; in [5], 0.621; in [6], 0.233; in assay [7], 0.246. The composite z-score was -0.42 in assay [8]; 0.961 in [9]; 0.826 in assay [10]; 0.434 in the assay with Albumin (Bos taurus); 0.315 in assay [12]; 0.182 in assay [13]. The composite z-score in assay [14] is 0.644; in [15], 2.59; in assay [16] it was 1.01; with Sam68 (KHDRBS1), -0.108; in assay [17] it was 0.0028; in assay [18] it was 0.148. Also, the z-score in assay [2] is -0.624. In addition, the composite Z-score in assay [11] is -0.593 (inactive).
As to `C=CCC(OC(C)=O)[C@@H]1[C@@H](N(Cc2ccc(-c3cccc(C(F)(F)F)c3)o2)C(=O)c2cccc3ccccc23)c2cc(OCCCO)ccc2N1C(=O)c1ccc2ccccc2n1` (stereo not given in full), the composite z-score in assay [1] was -0.193; in [3], -0.309; in assay [4], -0.484; in [5], -0.108; in assay [6] it was -0.0459; in assay [7] it was 0.227. The composite z-score in [8] is 0.169; in assay [9], 0.406; in assay [10], -0.482; with Albumin (Bos taurus) it was -0.197; in [12], 0.0248; in assay [13], -0.103. The composite z-score is -0.162 in assay [14]; 0.385 in assay [15]; -0.202 in [16]; -0.258 in the assay with Sam68 (KHDRBS1); 0.328 in [17]; -0.18 in assay [18]. Also, in assay [2], the z-score was 0.66. Besides, the composite Z-score in assay [11] is -0.116 (inactive).
`CN(C)CCCC[C@@H]1NC(=O)[C@@H]2C[C@H](C(=O)NCCCCCCNC(=O)CS)[C@H](c3cccc(OCCO)c3)N2C1=O`: the composite z-score in assay [1] is -0.275; in [3], 0.0929; in assay [4], -0.172; in assay [5], -0.221; in assay [6], -0.0478; in [7], -0.209. The composite z-score was -0.103 in [8]; 0.947 in assay [9]; 0.0727 in assay [10]; -0.361 in the assay with Albumin (Bos taurus); -0.213 in [12]; -0.0649 in assay [13]. In addition, the composite z-score in assay [14] is 0.48; in assay [15] it was 0.95; in [16], 0.312; with Sam68 (KHDRBS1) it was 0.555; in assay [17], 0.402; in assay [18] it was 0.658. Besides, in assay [2], the z-score was -0.149. Further, in assay [11], the composite Z-score is 0.303 (inactive).
In the case of `COc1ccc([Si](C)(C)[C@H]2[C@H](CCO)O[C@@]3(C(=O)N(Cc4ccc(N5CCOC5=O)cc4)c4ccccc43)[C@@H]2C)cc1`, the composite z-score in [1] is 1.11; in [3] it was -0.284; in assay [4] it was 0.854; in assay [5], 0.455; in assay [6], -0.12; in assay [7], 0.151. The composite z-score in assay [8] is 0; in [9], 0.248; in assay [10], 0.93; with Albumin (Bos taurus) it was 0.243; in [12] it was -0.0697; in assay [13], -0.1. In addition, the composite z-score in [14] is 0.417; in [15], 1.5; in assay [16], 0.171; with Sam68 (KHDRBS1), 0.968; in assay [17], -0.07; in assay [18], 1.11. This molecule had a z-score in assay [2] of -3.71. Moreover, the composite Z-score in [11] was -0.392 (inactive).
